Several values for one entry are separate records, joined by “and”; a condition that tells them apart may be missing. Equal entries are not always repeated. Records with an inconclusive call do not appear. Activity calls are given as the source filed them. The call rests on the fitted dose curve; in most records, active means well fitted curve in the direction sought with a large enough effect; inconclusive means small, poorly fitted or top-dose-only effect, or another doubt; inactive means no such curve, though single readings can be large; an effect the other way counts as inactive or inconclusive. Where a SMILES comes first, the peptide text is derived from it. [ ]: non-standard residue; d: D form.
Experiments:
[1] = system: CRL-7250; assay: Cytotoxic Profiling of Annotated Libraries Using Quantitative High-Throughput Screening (AID 1296008); conditions: Five cell lines viability, CellTiter-Glo ATP luminescence, 48-72 h; max response: active compounds read low; further: nearly all actives have a fitted effect of over 60% in size; on max response: on the % scale 0 is the no-effect control and ±100 the full control effect
In short: (§1)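 Cytotoxicity was measured as CellTiter-Glo ATP luminescence, read after 10 min at room temperature. Compound treatment of the cells lasted 48 or 72 hr at 37 degrees Celsius in a qHTS format.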

[2] = system: HEK293; assay: as above; conditions: Five cell lines viability, CellTiter-Glo ATP luminescence, 48-72 h; max response: active compounds read low
In short: as §1

[3] = system: HaCat; assay: as above; conditions: Five cell lines viability, CellTiter-Glo ATP luminescence, 48-72 h; max response: active compounds read low
In short: as §1

[4] = system: KB-3-1; assay: as above; conditions: Five cell lines viability, CellTiter-Glo ATP luminescence, 48-72 h; max response: active compounds read low
In short: as §1

[5] = system: NIH3T3; assay: as above; conditions: Five cell lines viability, CellTiter-Glo ATP luminescence, 48-72 h; max response: active compounds read low
In short: as §1

[6] = system: HEK293T; assay: qHTS assay to identify novel small-molecules to repurpose for Merkel cell carcinoma treatment (AID 1296009); conditions: MCC and control cell lines, CellTiter-Glo viability, 72 h; series mostly up to 44.8 µM; further: nearly all actives have a fitted effect of over 60% in size
In short: (§2)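 Cell viability measured by CellTiter-Glo following 72 hr compound treatment at 37 degree celsius, with NPC and MIPE libraries tested in 8- and 11-point concentration series.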

[7] = system: NIH3T3; assay: as above; conditions: MCC and control cell lines, CellTiter-Glo viability, 72 h; at 44.8 µM (top of the series) unless noted
In short: as §2

[8] = system: C33A; assay: Primary qHTS to identify gynecologic anti-cancer compounds using libraries of approved drugs and bioactive compounds (AID 1345084); conditions: Gynecologic cancer cell panel viability, ATPlite luminescence, 48 h; series mostly up to 57.5 µM; further: on the % scale 0 is the no-effect control and ±100 the full control effect; nearly all actives have a fitted effect of over 55% in size
In short: (§3)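 Cell viability after 48 h drug treatment, ATPlite luminescence readout; five doses.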

[9] = system: CAOV3; assay: as above; conditions: Gynecologic cancer cell panel viability, ATPlite luminescence, 48 h; series mostly up to 57.5 µM
In short: as §3

[10] = system: CASKI; assay: as above; conditions: Gynecologic cancer cell panel viability, ATPlite luminescence, 48 h; series mostly up to 57.5 µM
In short: as §3

[11] = system: Es-2; assay: as above; conditions: Gynecologic cancer cell panel viability, ATPlite luminescence, 48 h; series mostly up to 57.5 µM
In short: as §3

[12] = system: HeLa; assay: as above; conditions: Gynecologic cancer cell panel viability, ATPlite luminescence, 48 h; series mostly up to 57.5 µM
In short: as §3

[13] = system: HACAT; assay: qHTS assay to identify novel small-molecules to repurpose for Merkel cell carcinoma treatment (AID 1296009); conditions: MCC and control cell lines, CellTiter-Glo viability, 72 h; at 44.8 µM (top of the series) unless noted; further: nearly all actives have a fitted effect of over 60% in size
In short: as §2

CC1=CCC2C(C)(CO)CCCC2(C)C1CC12OC1C(O)C(CO)=CC2O (configuration not stated)
inactive: max response [1] 4.27% | outcome [2] | max response [3] -8.88% | outcome [4] | outcome [5] | Potency [6] | outcome [7] | Potency [8] | Potency [9] | Potency [10] | Potency [11] | Potency [12]

COC(=O)C1(Cc2ccc(O)cc2)OC(=O)C(OC)=C1c1ccc(O)cc1 (configuration not stated)
inactive: max response [1] -4.87% | outcome [2] | max response [3] -3.39% | outcome [4] | outcome [5] | Potency [6] | outcome [7] | Potency [8] | Potency [9] | Potency [10] | Potency [11] | Potency [12]

CC(=O)N[C@H](Cc1ccc(O)cc1)C(=O)N[C@H](CCCN=C(N)N)C(=O)N[C@H](Cc1ccccc1)C(N)=O (Ac-[dY]-[dR]-[dF]-NH2)
inactive: max response [1] -2.02% | outcome [2] | max response [3] -6.09% | outcome [4] | outcome [5] | Potency [6] | outcome [7] | Potency [8] | Potency [9] | Potency [10] | Potency [11] | Potency [12]

CCCn1cnc2c(NCc3ccccc3)nc(N[C@H](CC)CO)nc21
inactive: max response [1] -7.86% | outcome [2] | max response [3] 0.198% | outcome [4] | outcome [5] | Potency [6] | outcome [7] | Potency [8] | Potency [9] | Potency [10] | Potency [11] | Potency [12]

C=C(C)C1CC2(CO)C(=CC1=O)CCC(O)C2C (configuration not stated)
inactive: max response [1] 3.39% | outcome [2] | max response [3] -2.77% | max response [4] 4.67% | outcome [5] | Potency [6] | outcome [7] | Potency [8] | Potency [9] | Potency [10] | Potency [11] | Potency [12]

CCC(NC(=O)CC(NC(=O)C(CO)NC(=O)C(CC)NC(=O)c1ccc[nH]1)c1ccccc1)C(=O)O (configuration not stated)
inactive: max response [1] -9.47% | outcome [2] | max response [3] -0.876% | outcome [4] | outcome [5] | Potency [6] | outcome [7] inactive [at 17.4 µM] | Potency [8] | Potency [9] | Potency [10] | Potency [11] | Potency [12]

CC(C)=CCCC1(C)Oc2cc3c(c4c2C2C(O4)C(C)(O)CCC21)CN(C(CCC(=O)O)C(=O)O)C3=O (configuration not stated)
inactive: outcome [1] | outcome [2] | max response [3] -6.38% | outcome [4] | outcome [5] | Potency [6] | outcome [7] inactive [at 17.4 µM] | Potency [8] | Potency [9] | Potency [10] | Potency [11] | Potency [12]

CC(C)=CCC[C@](C)(O[C@@H]1O[C@H](CO[C@@H]2OC[C@@H](O)[C@H](O)[C@H]2O)[C@@H](O)[C@H](O)[C@H]1O)[C@H]1CC[C@]2(C)[C@@H]1[C@H](O)C[C@@H]1[C@@]3(C)CC[C@H](O[C@@H]4O[C@H](CO)[C@@H](O)[C@H](O)[C@H]4O[C@@H]4O[C@H](CO)[C@@H](O)[C@H](O)[C@H]4O)C(C)(C)[C@@H]3CC[C@]12C
inactive: outcome [1] | outcome [2] | max response [3] -10.6% | outcome [4] | outcome [5] | Potency [6] | outcome [7] inactive [at 17.4 µM] | Potency [8] | Potency [9] | Potency [10] | Potency [11] | Potency [12]

COC(=O)c1cc(CN2CCN(C(=N)N)CC2)cc(C(=O)N2CCN(C(=O)c3ccc(C(=N)N)cc3)CC2)c1
inactive: outcome [1] | outcome [2] | max response [3] 1.52% | max response [4] 2.44% | outcome [5] | Potency [6] | outcome [7] | Potency [8] | Potency [9] | Potency [10] | Potency [11] | Potency [12]

OC[C@H]1O[C@@H](OCCc2ccc(O)cc2)[C@H](O)[C@@H](O)[C@@H]1O
inactive: max response [1] 1.66% | max response [2] -4.41% | outcome [3] | max response [4] 7.2% and 9.78% | max response [5] -4.78% | outcome [13] | Potency [8] | Potency [9] | Potency [10] | Potency [11] | Potency [12]

CC(C(=O)O)C1CCC2(C)C3C(=O)C=C4C(CCC(=O)C4(C)C)C3(C)CCC12C (configuration not stated)
inactive: max response [1] 0.281% | outcome [2] | max response [3] -2.22% | outcome [4] | outcome [5] | Potency [6] | outcome [7] inactive [at 17.4 µM] | Potency [8] | Potency [9] | Potency [10] | Potency [11] | Potency [12]

COC1C2=C(COC2=O)C2(C)CCCC(C)(CO)C2C1OC(=O)c1ccccc1 (configuration not stated)
inactive: outcome [1] | outcome [2] | max response [3] -2.64% | outcome [4] | outcome [5] | Potency [6] | outcome [7] inactive [at 17.4 µM] | Potency [8] | Potency [9] | Potency [10] | Potency [11] | Potency [12]

COC1=CC(=O)C[C@@H](C)[C@]12Oc1cc(OC)cc(OC)c1C2=O
inactive: max response [1] -2.71% | outcome [2] | max response [3] -2.69% | max response [4] 5.37% | outcome [5] | Potency [6] | outcome [7] | Potency [8] | Potency [9] | Potency [10] | Potency [11] | Potency [12]

C=CC(C)(C)C1(CC2NC(=O)C3CCCN3C2=O)C(=O)Nc2cc3c(cc21)C=CC(C)(C)O3 (configuration not stated)
inactive: max response [1] -5.49% | outcome [2] | max response [3] -0.592% | max response [4] 2.09% | outcome [5] | Potency [6] | outcome [7] inactive [at 17.4 µM] | Potency [8] | Potency [9] | Potency [10] | Potency [11] | Potency [12]

Source: PubChem BioAssay (NCATS)
